Test results: the supplement of paper PMC11732987, “Enantioselective OTUD7B fragment discovery through chemoproteomics screening and high-throughput optimisation” (Communications Chemistry, 2025)

Columns and labels:
Assay in all cases: log2 ratio of Biotin-Ahx-Ub-VS probe labelling (fragment/DMSO); higher = less target engagement (more negative = stronger competition), active = hit call of the paper (q ≤ 0.05, log2 ratio ≤ -1)
Settings in all cases: compound concentration: 200 uM; treatment time: 3 h
ALG13 = molecular target: T1, ALG13 (UniProt Q9NP73)
T1 sequence (whole entry): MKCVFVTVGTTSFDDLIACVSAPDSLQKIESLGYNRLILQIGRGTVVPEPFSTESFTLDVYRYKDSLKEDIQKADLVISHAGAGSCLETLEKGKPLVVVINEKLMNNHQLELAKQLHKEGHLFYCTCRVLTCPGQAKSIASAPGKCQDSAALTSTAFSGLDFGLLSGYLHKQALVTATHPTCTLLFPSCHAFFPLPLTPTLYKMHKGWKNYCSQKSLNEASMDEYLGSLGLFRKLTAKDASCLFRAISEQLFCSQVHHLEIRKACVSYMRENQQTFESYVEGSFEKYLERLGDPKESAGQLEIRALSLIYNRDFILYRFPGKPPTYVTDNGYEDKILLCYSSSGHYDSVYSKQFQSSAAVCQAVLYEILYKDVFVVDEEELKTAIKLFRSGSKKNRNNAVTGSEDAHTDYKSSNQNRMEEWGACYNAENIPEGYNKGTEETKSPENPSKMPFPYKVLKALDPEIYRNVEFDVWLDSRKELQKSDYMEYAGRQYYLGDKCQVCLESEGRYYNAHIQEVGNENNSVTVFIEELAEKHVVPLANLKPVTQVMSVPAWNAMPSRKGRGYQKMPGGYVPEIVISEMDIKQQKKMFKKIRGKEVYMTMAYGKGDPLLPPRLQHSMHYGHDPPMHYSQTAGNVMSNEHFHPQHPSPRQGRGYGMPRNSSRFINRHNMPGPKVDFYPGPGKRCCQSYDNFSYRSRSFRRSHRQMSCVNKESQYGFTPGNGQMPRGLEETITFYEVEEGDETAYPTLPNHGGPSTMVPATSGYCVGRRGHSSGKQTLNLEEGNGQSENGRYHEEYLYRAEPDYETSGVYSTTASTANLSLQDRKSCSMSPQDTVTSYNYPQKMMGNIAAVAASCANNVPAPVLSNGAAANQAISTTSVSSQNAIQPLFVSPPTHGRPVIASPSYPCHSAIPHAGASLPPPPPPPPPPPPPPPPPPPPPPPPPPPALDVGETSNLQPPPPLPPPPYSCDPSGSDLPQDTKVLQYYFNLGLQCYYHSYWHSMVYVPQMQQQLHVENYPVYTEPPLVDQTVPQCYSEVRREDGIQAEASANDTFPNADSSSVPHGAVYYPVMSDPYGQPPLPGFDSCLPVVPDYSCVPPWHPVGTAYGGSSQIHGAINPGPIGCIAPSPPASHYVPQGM
Method in brief: (§1)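 Labelling with Biotin-Ahx-Ub-VS (0.5 µM final, 1 h) followed a 3 h triplicate treatment of HEK293T lysate (495 µg per sample, Tris/CHAPS/IGEPAL buffer with protease inhibitors) with fragment at 200 µM or vehicle. Labelled DUBs were NeutrAvidin-enriched, digested with LysC and trypsin, and run by diaPASEF LC-MS/MS. The values, average log2 fragment/vehicle ratios by unpaired t-test, come from global-median-normalised Spectronaut label-free quantities. Proteins with ≥2 unique peptides were used.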

ATXN3 = ATXN3 (UniProt P54252)
ATXN3, sequence (P54252 whole entry): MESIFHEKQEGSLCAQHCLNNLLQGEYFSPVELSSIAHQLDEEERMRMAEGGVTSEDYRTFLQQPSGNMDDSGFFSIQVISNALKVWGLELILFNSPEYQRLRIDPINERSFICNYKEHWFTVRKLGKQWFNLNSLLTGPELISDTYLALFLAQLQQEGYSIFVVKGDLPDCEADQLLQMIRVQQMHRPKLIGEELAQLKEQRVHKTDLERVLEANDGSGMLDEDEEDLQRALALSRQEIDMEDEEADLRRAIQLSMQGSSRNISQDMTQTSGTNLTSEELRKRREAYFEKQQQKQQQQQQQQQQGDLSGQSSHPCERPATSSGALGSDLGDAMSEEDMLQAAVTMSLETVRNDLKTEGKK
Method in brief: as §1

BAP1 = molecular target: T2, BAP1 (UniProt Q92560)
T2 sequence (whole entry): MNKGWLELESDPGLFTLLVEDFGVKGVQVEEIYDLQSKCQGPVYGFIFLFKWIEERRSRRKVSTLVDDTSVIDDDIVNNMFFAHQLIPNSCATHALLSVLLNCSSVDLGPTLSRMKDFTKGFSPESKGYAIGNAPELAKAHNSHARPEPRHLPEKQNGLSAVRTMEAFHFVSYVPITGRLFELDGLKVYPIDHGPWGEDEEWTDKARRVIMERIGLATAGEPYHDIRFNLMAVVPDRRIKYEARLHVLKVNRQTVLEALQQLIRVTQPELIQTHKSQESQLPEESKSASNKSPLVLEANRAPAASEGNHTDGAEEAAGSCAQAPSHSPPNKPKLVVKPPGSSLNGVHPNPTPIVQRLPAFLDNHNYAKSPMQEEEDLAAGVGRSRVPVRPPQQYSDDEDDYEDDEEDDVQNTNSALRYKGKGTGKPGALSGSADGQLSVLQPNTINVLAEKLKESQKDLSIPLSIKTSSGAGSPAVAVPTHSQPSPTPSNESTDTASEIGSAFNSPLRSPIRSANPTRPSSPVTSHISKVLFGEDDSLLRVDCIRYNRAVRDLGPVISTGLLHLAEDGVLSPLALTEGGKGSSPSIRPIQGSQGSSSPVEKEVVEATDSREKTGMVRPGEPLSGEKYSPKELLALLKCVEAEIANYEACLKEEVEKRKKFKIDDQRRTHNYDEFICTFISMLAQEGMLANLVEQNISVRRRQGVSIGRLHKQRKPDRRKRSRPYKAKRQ
Method in brief: as §1

EIF3F = EIF3F (UniProt O00303)
EIF3F, sequence (O00303 whole entry): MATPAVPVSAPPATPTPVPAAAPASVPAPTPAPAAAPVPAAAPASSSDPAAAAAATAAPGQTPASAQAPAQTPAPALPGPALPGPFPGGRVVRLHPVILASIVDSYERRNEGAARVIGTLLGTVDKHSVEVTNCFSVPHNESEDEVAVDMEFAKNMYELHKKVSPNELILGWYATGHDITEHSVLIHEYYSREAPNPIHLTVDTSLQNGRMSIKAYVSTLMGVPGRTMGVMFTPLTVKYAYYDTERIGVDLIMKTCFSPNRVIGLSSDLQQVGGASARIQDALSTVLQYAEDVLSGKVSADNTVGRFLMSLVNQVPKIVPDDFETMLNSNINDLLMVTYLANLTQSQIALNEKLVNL
Method in brief: as §1

EIF3H = EIF3H (UniProt O15372)
EIF3H, sequence (O15372 whole entry): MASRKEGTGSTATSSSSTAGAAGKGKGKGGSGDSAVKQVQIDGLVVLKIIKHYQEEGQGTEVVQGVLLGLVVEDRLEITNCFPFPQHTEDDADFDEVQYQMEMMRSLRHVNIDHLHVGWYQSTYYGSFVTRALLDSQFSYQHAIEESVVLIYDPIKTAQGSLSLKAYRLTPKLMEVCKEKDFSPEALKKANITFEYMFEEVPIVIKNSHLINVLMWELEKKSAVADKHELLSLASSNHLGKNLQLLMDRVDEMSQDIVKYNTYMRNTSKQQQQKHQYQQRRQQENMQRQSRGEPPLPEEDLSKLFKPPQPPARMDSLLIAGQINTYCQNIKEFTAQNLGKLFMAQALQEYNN
Method in brief: as §1

FAM105A = molecular target: T3, FAM105A (UniProt Q9NUU6)
T3 sequence (whole entry): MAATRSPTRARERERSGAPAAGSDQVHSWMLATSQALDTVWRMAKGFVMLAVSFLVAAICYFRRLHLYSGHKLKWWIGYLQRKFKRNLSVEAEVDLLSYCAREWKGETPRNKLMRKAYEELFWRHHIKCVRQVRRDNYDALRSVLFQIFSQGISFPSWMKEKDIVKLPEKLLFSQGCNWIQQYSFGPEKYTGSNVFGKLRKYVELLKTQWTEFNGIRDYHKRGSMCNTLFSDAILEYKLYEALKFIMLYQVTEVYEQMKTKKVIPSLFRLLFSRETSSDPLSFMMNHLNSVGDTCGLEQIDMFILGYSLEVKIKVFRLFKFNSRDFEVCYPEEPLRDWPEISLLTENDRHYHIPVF
Method in brief: as §1

OTUB1 = OTUB1 (UniProt Q96FW1)
OTUB1, sequence (Q96FW1 whole entry): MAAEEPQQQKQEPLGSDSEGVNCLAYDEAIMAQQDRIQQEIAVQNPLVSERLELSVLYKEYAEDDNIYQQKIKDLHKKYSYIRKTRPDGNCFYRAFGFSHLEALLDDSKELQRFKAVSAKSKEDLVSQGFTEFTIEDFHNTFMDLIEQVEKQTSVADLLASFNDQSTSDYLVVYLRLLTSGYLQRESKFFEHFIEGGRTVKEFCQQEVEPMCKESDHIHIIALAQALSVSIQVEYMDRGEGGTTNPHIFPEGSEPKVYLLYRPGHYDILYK
Method in brief: as §1

OTUD4 = molecular target: T4, OTUD4 (UniProt Q01804)
T4 sequence (whole entry): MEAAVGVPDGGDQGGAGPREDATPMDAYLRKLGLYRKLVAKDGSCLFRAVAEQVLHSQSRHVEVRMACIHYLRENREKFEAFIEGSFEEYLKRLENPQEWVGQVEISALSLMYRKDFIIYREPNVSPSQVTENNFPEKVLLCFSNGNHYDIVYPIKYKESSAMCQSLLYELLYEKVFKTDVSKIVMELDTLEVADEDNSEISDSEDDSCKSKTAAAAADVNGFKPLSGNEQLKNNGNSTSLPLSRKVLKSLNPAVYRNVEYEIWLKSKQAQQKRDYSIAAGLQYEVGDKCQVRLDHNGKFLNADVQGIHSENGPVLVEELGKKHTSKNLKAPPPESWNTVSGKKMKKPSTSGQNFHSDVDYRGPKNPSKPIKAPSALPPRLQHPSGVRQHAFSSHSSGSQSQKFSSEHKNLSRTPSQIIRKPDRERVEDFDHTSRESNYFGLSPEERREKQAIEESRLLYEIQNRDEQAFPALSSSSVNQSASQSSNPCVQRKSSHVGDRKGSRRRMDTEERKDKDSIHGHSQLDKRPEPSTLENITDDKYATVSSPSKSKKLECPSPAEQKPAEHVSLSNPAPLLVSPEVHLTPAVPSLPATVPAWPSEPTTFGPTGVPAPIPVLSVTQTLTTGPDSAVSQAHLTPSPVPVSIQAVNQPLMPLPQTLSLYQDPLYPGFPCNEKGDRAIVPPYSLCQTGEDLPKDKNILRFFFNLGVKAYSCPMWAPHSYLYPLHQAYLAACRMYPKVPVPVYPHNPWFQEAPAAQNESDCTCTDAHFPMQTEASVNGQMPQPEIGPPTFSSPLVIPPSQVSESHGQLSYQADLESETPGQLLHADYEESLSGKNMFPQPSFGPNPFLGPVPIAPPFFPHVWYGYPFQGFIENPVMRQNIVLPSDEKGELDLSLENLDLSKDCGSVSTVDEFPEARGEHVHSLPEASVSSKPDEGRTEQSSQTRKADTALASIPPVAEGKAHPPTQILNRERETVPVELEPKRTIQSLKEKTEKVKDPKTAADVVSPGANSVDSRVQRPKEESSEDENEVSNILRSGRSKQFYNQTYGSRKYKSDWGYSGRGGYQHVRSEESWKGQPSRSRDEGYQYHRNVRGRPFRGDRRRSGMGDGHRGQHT
Method in brief: as §1

OTUD5 = molecular target: T5, OTUD5 (UniProt Q96G74)
T5 sequence (whole entry): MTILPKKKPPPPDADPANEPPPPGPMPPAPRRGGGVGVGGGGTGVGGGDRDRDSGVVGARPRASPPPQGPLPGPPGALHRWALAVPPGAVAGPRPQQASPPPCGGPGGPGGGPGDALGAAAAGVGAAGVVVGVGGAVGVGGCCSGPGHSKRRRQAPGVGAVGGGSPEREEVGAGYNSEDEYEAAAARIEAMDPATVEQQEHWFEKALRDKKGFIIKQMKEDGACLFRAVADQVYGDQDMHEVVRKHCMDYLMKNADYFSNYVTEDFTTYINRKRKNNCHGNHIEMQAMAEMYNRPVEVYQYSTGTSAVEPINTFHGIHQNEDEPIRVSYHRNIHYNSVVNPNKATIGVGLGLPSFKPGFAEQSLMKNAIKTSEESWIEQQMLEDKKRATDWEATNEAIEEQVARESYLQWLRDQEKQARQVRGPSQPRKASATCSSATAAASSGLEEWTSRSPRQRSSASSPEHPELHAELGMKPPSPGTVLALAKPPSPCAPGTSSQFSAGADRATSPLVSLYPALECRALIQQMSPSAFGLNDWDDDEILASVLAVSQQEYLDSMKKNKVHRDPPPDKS
Method in brief: as §1

Measured: log2 ratio of Biotin-Ahx-Ub-VS probe labelling

Cc1cccc(C(CNC(=O)CCl)N2CCOCC2)c1.Cl (centres undefined)
inactive: ALG13 -0.0491 | ATXN3 0.0164 | BAP1 -0.497 | EIF3F 0.0302 | EIF3H 0.267 | FAM105A -0.778 | OTUB1 -0.156 | OTUD4 -0.199 | OTUD5 -0.241
